Our source for the outcome values is PubChem BioAssay (Tox21).

The source made the active and inactive calls. The call rests on the fitted dose curve; in most records, active means well fitted curve in the direction sought with a large enough effect in the repeat runs; inconclusive means weak or mixed curves; inactive means flat fitted curve, though single readings scatter.

A short description of this experiment: qHTS assay to test for compound auto fluorescence at 535 nm (green) in HepG2 cell free culture (AID 720686). As to conditions: Cell-free medium, green autofluorescence 485/535 nm; series mostly up to 91.3 µM. The source says: U.S. Tox21 Program National Center for Advancing Translational Sciences [NCATS] NIH Chemical Genomics Center [NCGC] U.S. Environmental Protection Agency [EPA] National Institutes of Environmental Health Sciences [NIEHS] National Toxicology Program [NTP] U.S. Food and Drug Administration [FDA] Tox21 Assay Overview: Compound auto fluorescence often interferes with screening of the compound library against various biological targets and signaling pathways. Some of these compounds may have fluorophoric properties. Such properties may interfere with the assay outputs resulting in false positives and/or negatives. To decrease such complications and ensure the compound activities are relevant in terms of biological response, the Tox21 10K compound library was screened for auto fluorescence. From the fluorophores used as reporter signals in our screening assays, the auto fluorescence equivalencies of compounds against three fluorophores have been evaluated: Triamterene, Fluorescein and Rose Bengal sodium for blue, green and red fluorescence, respectively. The fluorescence intensities were measured using Excitation/Emission wavelengths at 405/460nm, 485/535nm and 540/590nm for blue, green and red labels, respectively. This assay includes the green fluorescence data.
Tox21 Assay Protocol Summary: 5 uL of culture medium (MEM containing 10% FBS) per well was dispensed into black wall/clear bottom 1536-well plates using a Multidrop Combi Dispenser (ThermoFisher Scientific, Waltham, MA). After 23 nL compound or DMSO vehicle was transferred into assay plate by a pintool work station (Kalypsys, San Diego, CA), fluorescence intensities in the assay plates were measured by an Envision (PerkinElmer, Shelton, CT) plate reader using three labels for measuring blue, green and red fluorescence at […] 460, 535 and 590nm respectively.
For `CCCCCCCC[N+](C)(CCCCCCCC)CCCCCCCC`, the compound was classed as inactive.
For `CCOP(=S)(OCC)SCn1c(=O)oc2cc(Cl)ccc21`, the compound was classed as inactive.
`CCCCCCCCCc1ccc(O)cc1`: the compound was classed as inactive.
Next, `Nc1ncn[nH]1`: “inactive”.
Regarding `ClC(Cl)=C(Cl)C(Cl)=C(Cl)Cl`, the outcome was inactive.
In the case of `O=[N+]([O-])/N=C1\NCCN1Cc1ccc(Cl)nc1`, the compound was classed as inactive.
`[Cl-].[Cl-].[Cl-].[Fe+3]`: the call was inactive.
With `CCCCOCCOC(C)=O` the entry was “inactive”.
Regarding `Clc1ccc(C(Cl)(Cl)Cl)cc1`, the call was inactive.
Turning to `Clc1cccc(Cl)c1`, the result was inactive.
Next, `C[N+](C)(C)C`: “inactive”.
Next, `CCOP(=O)(OCC)OCC`: “inactive”.
With `CC1(C)Cc2cccc(O)c2O1` the entry was “inactive”; with `CC(C)=CC1C(C(=O)OCc2cccc(Oc3ccccc3)c2)C1(C)C` (stereo not given), “inactive”; with `O=[N+]([O-])c1ccc(Nc2ccccc2)cc1`, “inactive”.
Turning to `CCC/C=N/O`, the call was inactive.
Next, `Cl`: “inactive”; `CC[n+]1c(-c2ccccc2)c2cc(N)ccc2c2ccc(N)cc21`: “inactive”; `S=c1[nH]c2ccccc2[nH]1`: “inactive”.
Next, `CC1CC(=O)O1` (stereo not given): “inactive”; `COc1ccc(O)c(C(C)(C)C)c1`: “inactive”.
For the compound `CNC(=O)Oc1cccc2c1OC(C)(C)C2`, the compound was called inactive.
With `OC(c1ccc(Cl)cc1)(c1cncnc1)c1ccccc1Cl` (stereo not given) the entry was “inactive”; with `CCOP(=S)(OCC)OP(=S)(OCC)OCC`, “inactive”.
In the case of `CN(C)c1nc(=O)n(C2CCCCC2)c(=O)n1C`, the outcome was inactive.
Next, `O=C(O)CF`: “inactive”; `ClC(Cl)(Cl)c1ccccc1`: “inactive”; `O=NN(c1ccccc1)c1ccccc1`: “inactive”.
Next, `CC(C)Nc1nc(Cl)nc(NC(C)C)n1`: “inactive”; `C[C@]12CCC(=O)C=C1CC[C@@H]1[C@@H]2CC[C@@]2(C)[C@H]1CC[C@]2(C)O`: “inactive”.
Turning to `CCOC(=O)c1ccccc1N`, the result was inactive.
With `C=C(C)C#N`, the compound was classed as inactive.
With `CC1(C)C(C(=O)OC(C#N)c2cccc(Oc3ccccc3)c2)C1(C)C` (stereo not given) the entry was “inactive”; with `CCNc1nc(Cl)nc(NC(C)(C)C#N)n1`, “inactive”; with `Clc1ccccc1-c1nnc(-c2ccccc2Cl)nn1`, “inactive”.
Next, `ClCC(Cl)CCl`: “inactive”; `COc1ccc(CO)cc1`: “inactive”; `ClCc1ccccn1`: “inactive”.
With `C[N+](C)(C)CC(=O)[O-]` the entry was “inactive”; with `C=CC(=O)OCC(CC)(COC(=O)C=C)COC(=O)C=C`, “inactive”.
